A selection: hits, their analogues and other compounds. The true share with any hit is near 1.3%.
sEH inh: inhibitors of human soluble epoxide hydrolase. actives 0.34% (n = 91,000). inhibition, % at 2 µM. recombinant human sEH enzymatic activity assay; in the data active = inhibition above about 80%
Target sequence (P34913 whole entry, looked up): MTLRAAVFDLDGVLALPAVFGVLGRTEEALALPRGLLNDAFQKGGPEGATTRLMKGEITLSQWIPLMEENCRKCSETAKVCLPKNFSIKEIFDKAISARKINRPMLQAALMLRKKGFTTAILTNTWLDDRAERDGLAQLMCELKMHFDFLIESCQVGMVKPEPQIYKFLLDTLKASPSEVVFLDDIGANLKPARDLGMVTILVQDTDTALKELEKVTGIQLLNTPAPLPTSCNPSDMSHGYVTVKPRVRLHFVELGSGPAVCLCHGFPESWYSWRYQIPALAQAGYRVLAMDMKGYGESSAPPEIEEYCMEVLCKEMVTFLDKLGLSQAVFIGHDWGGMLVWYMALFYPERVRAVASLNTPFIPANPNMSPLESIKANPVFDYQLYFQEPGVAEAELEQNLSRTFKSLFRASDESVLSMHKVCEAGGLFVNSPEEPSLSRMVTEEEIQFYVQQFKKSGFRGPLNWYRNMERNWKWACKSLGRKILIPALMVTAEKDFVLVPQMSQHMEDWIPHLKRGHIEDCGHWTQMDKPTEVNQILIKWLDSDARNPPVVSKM
PLAP activator: human PLAP activation; actives 1.2% (n = 96,000); P05187; activation fold at 20 µM; AID 696; purified PLAP enzyme, luminescent substrate read-out; stronger effect = higher value; in the data active = activation fold above about 2
BAP1 block: blocks human BAP1 ubiquitin-AMC hydrolysis. actives 0.48% (n = 72,000). recombinant BAP1, Ub-AMC hydrolysis fluorescence kinetic; stronger effect = lower value. calls only at 20 µM. AID 436;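 active = activity remaining at or below 50% of control, provided the compound also passes the data quality filters; inactive = the rest, including low values that fail the filters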;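 also: 100% = DMSO wells rate and 0% = substrate alone blank rate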
sEH act: activators of human soluble epoxide hydrolase | P34913 | actives 0.04% (n = 91,000) | purified human sEH enzymatic activity, activator screen | activation, % at 2 µM; in the data active = activation above about 37%
Numbers without * were called inactive; i = inactive; . = not tested or not shown; + = active, no number.

SMILES | sEH inh | PLAP activator | BAP1 block | sEH act
COc1ccc(-c2nnn(CC(=O)N(C3CCCC3)C(C)C(=O)NC3CCCC3)n2)cc1OC (stereo not given) | -13 | 1.7 | i | 12
COc1ccc(C2(O)CCN(CCCCOc3ccccc3)CC2)cc1 | -3 | 2.1* | i | 1
CC1=NN(c2nc(C)cc(C)n2)C(=O)C1CCC(C)C (stereo not given) | 10 | 2.3* | . | -10
CCn1c(C)nc2cc(C(=O)NNS(=O)(=O)c3c(C)c(C)cc(C)c3C)ccc21 | -4 | 2* | . | 4
Cc1ccc(N2C(=O)[C@@H]3[C@H](C2=O)C2c4ccccc4C=CN2[C@@H]3C(=O)c2ccco2)cc1 (stereo not given in full) | -22 | 1.3 | i | 21
CCOC(=O)CCCCC(=O)c1[nH]c(=O)[nH]c1CSc1nc(C)cc(C)n1 | 6 | 2* | i | -7
CCN(CC)CCn1nc(C)nc1-c1ccccc1O | -5 | 2.3* | i | 6
COC(=O)C1=C(C)NC(C)=C(C(=O)OC)C1c1cc2cc(C)ccc2[nH]c1=O | -5 | 1.4 | i | 2
CN(C)Cc1c(O)ccc2occ(C(=O)c3ccccc3)c12 | 10 | 0.9 | i | -4
Nc1c(C(=O)NCCN2CCOCC2)c2nc3ccccc3nc2n1-c1cccc(F)c1 | . | 2* | . | .
COC(=O)Cc1[nH]nc2c1C(C1C=CCCC1)C(C#N)=C(N)O2 (stereo not given) | 8 | 2* | i | -7
COc1ccc(-n2nc3c(c2NC(=O)c2cccc(C(F)(F)F)c2)CSC3)cc1 | . | . | i | .
CC=CCOC(=O)C1=C(C)NC(=O)NC1c1ccc2c(c1)OCO2 (stereo not given) | . | . | i | .
CCCCCN(C(=O)CN(C)Cc1ccc(OC)cc1OC)c1c(N)n(CCCC)c(=O)[nH]c1=O | 4 | 2.4* | . | -5
Cn1c2ccccc2c(=Nc2ccc(Br)cc2)c2ccccc21 | . | . | i | .
COc1ccc(N2CCN(CC(O)COc3ccc4c(c3)CCC4)CC2)cc1 (stereo not given) | 1 | 2* | . | -1
COC(=O)CNC(c1ccccc1)c1cc(Br)ccc1NC(=O)c1ccccc1Br (stereo not given) | . | . | i | .
O=c1oc2c(CN3CCCCCC3)c(O)ccc2cc1-c1nc2ccccc2[nH]1 | . | 2.4* | i | .
C=C(C)COc1ccc(-c2[nH]ncc2-c2ccccc2OC)c(O)c1 | 16 | 2.5* | i | -14
Cc1cc(C)n(-c2nc(-n3nc(C)cc3C)c3c4c(sc3n2)COC(C)(C)C4)n1 | 8 | 1.5 | . | -8
OCCOCCNc1ncnc2sc(-c3ccccc3)cc12 | 5 | 2.2* | . | -3
CCOC(=O)c1cnc(Nc2nc3ccccc3o2)nc1CN1CCN(C)CC1 | -14 | 2* | . | 12
O=C1C(Cl)=C(Nc2ccccc2)C(=O)N1c1ccc(Cl)cc1 | . | . | i | .
Nc1sc2c(c1C(=O)NC1CCS(=O)(=O)C1)CCC2 (stereo not given) | 3 | 2.3* | i | -4
CC(=NCCCn1ccnc1)c1c(-c2ccccc2)[nH]n(-c2nc3ccccc3s2)c1=O | -12 | 2* | . | 10
SMILES | sEH inh | PLAP activator | BAP1 block | sEH act
CCN(CC)C(=O)c1c(NC(=O)c2ccccc2C)sc2c1CCCCC2 | . | . | i | .
O=C1Nc2ccccc2C1=Nc1ccccc1Br | . | . | i | .
C=CCn1c(COc2ccc(F)cc2)nnc1SCC(=O)NC(=O)NCc1ccco1 | . | 1.4 | i | .
COc1cc(NS(=O)(=O)c2ccc(NC(=O)c3ccco3)cc2)ncn1 | . | . | i | .
O=C(Nc1ccc(Cl)c(C(F)(F)F)c1)C1CCCN(S(=O)(=O)c2cnc[nH]2)C1 (stereo not given) | 92* | 1.4 | i | -92
Cc1ccc(NC(=S)NNC(=O)CCn2cc(C)cn2)cc1 | 2 | 2.4* | . | -2
COc1ccc(C(=O)COC(=O)C2CCN(S(=O)(=O)c3ccc4ccccc4c3)CC2)cc1 | . | . | i | .
O=C(NCc1ccccn1)C1CCN(Cc2cnn(-c3ccccc3)c2-n2cccc2)CC1 | 10 | 1.8 | . | -7
CCOC(=O)c1c(N=c2oc3c(OC)cccc3cc2C(N)=O)sc2c1CCCC2 | . | . | i | .
C=CCn1c(N2C(=O)CC(Cc3ccccc3)C2=O)nc2ccccc21 (stereo not given) | 25 | 2.5* | i | -27
Cc1nn(C(=O)c2ccc([N+](=O)[O-])cc2)c(C)c1Sc1ccccc1 | . | . | i | .
CNC(=O)COC(=O)c1cc2c(C)nn(-c3ccc(F)cc3)c2s1 | . | 0.9 | . | .
CCOC(=O)c1[nH]c(C)c(C(=O)Nc2cc(OC)ccc2OC)c1C | -10 | 0.9 | i | 10
CC1CN(S(=O)(=O)c2cccc(C(=O)Nc3ccccc3)c2)CC(C)O1 (stereo not given) | . | . | i | .
COc1ccc(-c2noc(-c3ccccc3-c3ccccc3)n2)cc1 | 1 | 0.9 | . | -2
COC(=O)C(Cc1c[nH]c2ccccc12)NC(=O)c1cc(O)cc(O)c1 (stereo not given) | . | . | i | .
CCCCCCCCCCCCCCC[C@H](O)[C@H](N)CO | . | . | + | .
COc1ccc(-c2nnn(CC(=O)N(C3CCCCC3)C(C)C(=O)NC3CCCC3)n2)cc1OC (stereo not given) | -5 | 2* | i | 4
O=C1C2CC=CCC2C(=O)N1c1ncn[nH]1 (stereo not given) | -6 | 2.6* | . | 8
CN(C(=O)CSc1nc2ccccc2n1CCc1ccccc1)C1CCS(=O)(=O)C1 (stereo not given) | . | 2.3* | i | .
CC(c1ccccc1)N1CCn2c(nc3cc(NC(=O)NC4CCCCC4)ccc32)C1 (stereo not given) | 97* | 2.9* | . | -97
CCN(CC)CCNC(=O)C12CC3CC(C)(CC(C)(C3)C1)C2 | -6 | 2.1* | . | 6
CCCCOc1ccc(C(=O)O)cc1 | -10 | 1.2 | i | 10
COc1cc(C2C(C#N)=C(N)Oc3n[nH]c(C)c32)cc2c1OCO2 (stereo not given) | . | 2* | i | .
CCOC(=O)c1[nH]nc(-c2c(O)cc(C)cc2O)c1-c1csc(C)n1 | -8 | 2.1* | i | 10
SMILES | sEH inh | PLAP activator | BAP1 block | sEH act
O=C(NCCc1c[nH]c2ccccc12)C1CCC(Cn2c(=S)[nH]c3ccccc3c2=O)CC1 (stereo not given) | 95* | 1.8 | . | -95
CCCCCC(=O)N/N=C(\C)c1ccccn1 | 5 | 2.4* | . | -5
Cc1ccc2c(c1)nnn2C1CCN(C(=O)C23CC4CC(CC(C4)C2)C3)CC1 | 11 | . | . | -10
CCOc1ccc(-n2c(C)nc3c(cnn3-c3ccc(Cl)cc3)c2=O)cc1 | 0 | 0.7 | i | -2
Cc1ccc(S(=O)(=O)N(C)c2ccc(C(=O)N3CCN(Cc4ccc5c(c4)OCO5)CC3)cc2)cc1 | -14 | 2* | . | 14
CC(c1ccccc1)N1CCn2c(nc3cc(NC(=O)c4cccs4)ccc32)C1 (stereo not given) | 10 | 1.9 | . | -10
c1coc(Cn2c(SCc3nc4ccccc4[nH]3)nnc2-c2cccs2)c1 | -10 | 2.1* | . | 12
COc1cc(C(c2c(C)[nH][nH]c2=O)c2c(C)[nH][nH]c2=O)ccc1OS(=O)(=O)c1ccccc1 | 4 | 2.5* | . | -3
COc1ccc(Cl)cc1N/C(N)=N/c1nc(CSc2ccc(C)cc2)cc(=O)[nH]1 | -5 | 2.6* | . | 6
Cc1nn(Cc2ccccc2Cl)c(C)c1NC(=O)NC12CC3CC(CC(C3)C1)C2 | 91* | 2* | . | -91
CCCc1cc(-c2n[nH]c(C(=O)OCC)c2-c2cscn2)c(O)cc1O | -8 | 2.1* | . | 7
COc1ccc(-c2cc(-c3ccc(OC)c(OC)c3)n[nH]2)c(O)c1 | -6 | 2.2* | . | 5
CCCCCCCCNC(=O)CCNC(=O)c1ccc(C(C)(C)C)cc1 | 45 | 2* | . | -44
CCOc1ccc(N(C(C)C(=O)NCc2ccco2)S(C)(=O)=O)cc1 (stereo not given) | 6 | 2* | . | -8
Clc1ccccc1-c1nnc2sc(-c3ccccn3)nn12 | -36 | . | i | 38*
CCN(CC)S(=O)(=O)c1ccc(C(=O)Nc2cccc(-c3nc4ccccc4[nH]3)c2)cc1 | . | . | i | .
Cc1[nH][nH]c(=O)c1C(c1ccc(-c2ccc(Cl)cc2Cl)o1)c1c(C)[nH][nH]c1=O | -13 | 2.7* | . | 13
